PubChem BioAssay
Calls of active or inactive are those of the source.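 Rule for the calls: active = visually confirmed hit in the image check and inhibition above 20%; inconclusive = visually confirmed hit but inhibition not above 20%; inactive = no visual hit in the image check.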

Assay: inhibitors of E-selectin induction by TNFa, primary screen, imaging, HUVEC, immunofluorescence, MLSMR starter and 10KST1 sets (AID 487);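 for inhibition: signal is fraction of cell area covered by stained E-selectin grains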;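 for nuclei count: 100% = median nuclei count of all wells on the same plate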
Conditions: HUVEC TNFalpha-induced E-selectin immunofluorescence imaging, at 2 µM; inhibition: stronger effect = higher value; nuclei count: measured here: cell number, toxicity

SMILES | nuclei count | inhibition
CCN1CCCC1Cn1cnc2c([nH]c3ccc(C)cc32)c1=O (stereo not drawn) | 160% | 13.2% (inactive)
CCOC(=O)CSc1nc(N)c(C#N)c(-c2ccc(OC)cc2)c1C#N | 127% | -88.5% (inactive)
CCOC(=O)CC1=C(C(=O)OCC)C(c2cc(OC)c(OC)cc2OC)C(C#N)=C(N)O1 (stereo not drawn) | 106% | -66.1% (inactive)
CCCOc1ccc(/C(O)=C2/C(=O)C(=O)N(CCN(C)C)C2c2ccncc2)cc1 (stereo not drawn) | 154% | -139% (inactive)
CN=C1c2c(-c3ccccc3)c3cc(OC)ccc3n2CCN1C | 145% | -137% (inactive)
COCCOC(=O)C1=C(C)NC(SCC(=O)NC(C)(C)C)=C(C#N)C1c1ccco1 (stereo not drawn) | 121% | -124% (inactive)
c1ccc(-c2nnc3n2N=C(c2ccc4c(c2)OCO4)CS3)nc1 | 144% | -177% (inactive)
C=COC(=O)CSc1nc(-c2cccs2)ccc1C#N | 152% | -26.9% (inactive)
Cn1c(=O)oc2cc(C(=O)c3ccccc3)ccc21 | 177% | -42.8% (inactive)
CCOc1nc(SCCOc2ccc(C)cc2)nc(N(C)C)n1 | 91.5% | -115% (inactive)
Cc1ccc(CC2CC(=O)N(c3ccc4c(c3)OCCO4)C2=O)cc1 (stereo not drawn) | 129% | -17.8% (inactive)
COC(=O)Cn1cc(C(=O)OC)cc(Br)c1=O | 136% | -135% (inactive)
CCN(CC)CCNC(=O)c1c(C)oc2cc(Br)c(OC)cc12 | 112% | -70.3% (inactive)
N=c1c2c(-c3ccccc3)c(-c3ccccc3)n(Cc3ccccc3)c2ncn1CCCn1ccnc1 | 142% | 17.5% (inactive)
